Source: ChEMBL document CHEMBL3988442, “University of Dundee, Small-Polar-MMV Screening Library” (2021)
The whole screen tested about 48,000 compounds, of which about 13,000 (27%) showed an effect of 50% or more. The list shows a part of the results.

Each molecule was assayed on Wolbachia pipientis (assay: Anti-Wolbachia Cell-Based Screen). Settings: 5 µM.
Type: functional
Design: scale not given: in the data most compounds retested in dose-response had high values
`Cc1nc(CN2C[C@@H]3CN(C(=O)NC(C)C)C[C@@H]3C2=O)cs1.O=C(O)C(F)(F)F` was tested, and the “Percent Effect” value was 4.242%.
In the case of `CNC(=O)c1nc(Cn2ncc3ccccc3c2=O)no1`, the “Percent Effect” value was -11.19%.
For `Cc1cc(CN2CCc3nn(C)c(=O)cc3C2)no1`, the “Percent Effect” value was -29.82%.
In the case of `CCCc1cc(NCCn2cccn2)n2nccc2n1`, the “Percent Effect” value was -0.5952%.
For `O=S(=O)(CCCN1CCCC(Cn2cncn2)C1)c1ccccc1` (centres undefined), the “Percent Effect” value was 92.49%.
In the case of `O=C(Cc1ccc2c(c1)CCCC2)NCCc1ccccn1`, the “Percent Effect” value was 0.3571%.
`O=C1NCC2(CCCN(C(=O)c3ccc4c(c3)CCCO4)CC2)O1` (centres undefined) was tested, and the “Percent Effect” value was 15.15%.
With `CC(C)CCOCCNC(=O)Nc1ccc(F)c(C(N)=O)c1` the “Percent Effect” value was 86.61%.
`CC(c1ccccn1)N(C)Cc1ccc(-n2ccnc2)cc1` (centres undefined) was tested, and the “Percent Effect” value was 100.9%.
For `Cc1cc(C)n(NC(=O)c2cccc3c2OCC3)c(=O)c1`, the “Percent Effect” value was -19.93%.
With `CC(SCCNS(=O)(=O)c1cnn(C)c1)c1cccc(F)c1` (centres undefined) the “Percent Effect” value was 13.07%.
`Cc1ccccc1CN(CC(=O)O)C(=O)COCC1CC1` was tested, and the “Percent Effect” value was -13.15%.
With `CC(C1CCN(Cc2cccc(OC(F)F)c2)CC1)N1CCOCC1` (centres undefined) the “Percent Effect” value was 4.738%.
With `CN(C)CCNc1ccc(-c2nc(-c3ccccc3F)no2)cn1` the “Percent Effect” value was -20.15%.
With `Cc1ccc2cc(C(=O)NCCn3nc4ccccn4c3=O)[nH]c2c1` the “Percent Effect” value was 12.5%.
With `CC(=O)NC(Cc1c[nH]c2cc(F)ccc12)C(=O)Nc1cnn(C)c1` (centres undefined) the “Percent Effect” value was -8.595%.
In the case of `COc1ccc(OC)c(Sc2ncccc2C(=O)NCC2CC2)c1`, the “Percent Effect” value was 167.1%.
For `COCC(=O)N1CCc2[nH]nc(-c3ccc4c(c3)OCO4)c2C1`, the “Percent Effect” value was -8.415%.
With `Cc1c(NCc2cccc(C#N)c2)cccc1S(=O)(=O)NC1CC1` the “Percent Effect” value was -25.48%.
`Cc1cc(C(=O)N2CCCC(C)C2)ccc1NCC(=O)N1CCOCC1` (centres undefined) was tested, and the “Percent Effect” value was 106.6%.
For `CC(C)c1nc(C2CCCN(C(=O)c3ccnc(N(C)C)c3)C2)no1` (centres undefined), the “Percent Effect” value was -3.864%.
In the case of `O=C(Nc1ccccc1)N1CCn2nnc(COc3cccnc3)c2C1.O=C(O)C(F)(F)F`, the “Percent Effect” value was -20.87%.
For `Cc1csc(CN(CC2CCCO2)C(=O)c2ccc(C)nc2C)n1` (centres undefined), the “Percent Effect” value was -5.335%.
With `CN1CCN(Cc2cnc3n2CCN(C(=O)c2cnccn2)C3)CC1` the “Percent Effect” value was -7.558%.
`O=C(O)C(F)(F)F.c1cncc(-c2ccc3c(c2)C2(CC3)CCN(c3nncs3)CC2)c1` was tested, and the “Percent Effect” value was 7.623%.
For `CN1CCC(NC(=O)c2cc(Br)cc(Cl)c2O)C1=O` (centres undefined), the “Percent Effect” value was 91.47%.
For `Cc1ccc(C(=O)NCCS(C)(=O)=O)c(=O)[nH]1`, the “Percent Effect” value was -10.31%.
In the case of `CC1(C)Cc2nc(C(C)(C)C)ncc2C(NC(=O)CN)C1` (centres undefined), the “Percent Effect” value was 108.4%.
For `CCOc1cc(=O)n2c(c1C(=O)OCc1ccc(F)cc1)CCCC2`, the “Percent Effect” value was 95.56%.
